# Source: PubChem BioAssay AID1852 (Sanford-Burnham Center for Chemical Genomics, 2009)
# Screen size: about 2,500 compounds; about 1,100 (44%) were called active. The set was probably picked from earlier hits. The list shows a part of the results. A number with no mark means an inactive call.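 How the source made its calls: active means inhibition above 50% at 4 µM in the single-point screen; inactive means inhibition of 50% or less.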
# Assay: TNF-a-driven NF-kB reporter inhibitors, primary screen, selectivity assay for NOD1/NOD2 signaling inhibitor project, cell-based, HEK293T NF-kB-Luc, luminescence (AID 1852)
# Conditions: TNF-a induced, 14 h, at 4 µM, stronger effect = higher value
row,SMILES,inhibition
1,CCSCCc1nnc(NC(=O)Nc2cccc(C(F)(F)F)c2)s1,7.5%
2,O=C(N/N=C/c1ccccn1)c1cc([N+](=O)[O-])cc([N+](=O)[O-])c1,96.4% (active)
3,COCC1CCCN(C(=O)c2cc(COc3ccc4ncccc4c3)on2)C1 (stereo not drawn),33.2%
4,COc1cc(C(=O)Nc2sc3c(c2C(=O)NCc2ccco2)CCCC3)cc(OC)c1OC,-39.2%
5,Nc1[nH]n2c(=O)cc(-c3ccccc3)nc2c1N=Nc1ccc2c(c1)OCO2,50.6% (active)
6,Cc1cc(NC(=O)/C=C/c2ccc(F)cc2)n(-c2nc3ccccc3[nH]2)n1,-3.9%
7,CC1CCN(Cc2c(C(=O)N/N=C/c3cc(Br)ccc3O)nnn2-c2nonc2N)CC1,95.1% (active)
8,CCOC(=O)/C=C/C(=O)Nc1ccc(S(=O)(=O)N(C)c2ccccc2)cc1,-15.6%
9,CC(C)Cn1c(N)c(C(=O)CSc2ccc3c(c2)OCCO3)c(=O)n(C)c1=O,82.1% (active)
10,CC(=O)c1cccc(NC(=O)/C=C/c2ccc([N+](=O)[O-])s2)c1,99.5% (active)
11,CCC(=O)N1c2ccc(S(=O)(=O)N3CCN(c4ccc([N+](=O)[O-])cc4)CC3)cc2CC1C (stereo not drawn),26.6%
12,C/C(=N\NC(=O)c1ccc(Cl)cc1)c1ccccn1,103% (active)
13,O=C(c1nnsc1S(=O)(=O)c1ccc(Cl)cc1)N1CCOCC1,52% (active)
14,CC1=C/C(=N\OS(=O)(=O)c2ccccc2)C=CC1=O,57.4% (active)
15,O=C(Nc1nc2ccccc2n1Cc1ccc(Cl)cc1)c1ccco1,41.5%
16,Cc1c(/C=N/NC(=O)c2ccccc2O)c2ccccn2c1C(=O)c1ccc(F)cc1,21.3%
17,COc1ccccc1NS(=O)(=O)c1cccc(NC(=O)c2sc3ccccc3c2Cl)c1,39.2%
18,COc1ccc(C(=O)c2ccccc2)c2c(O)ccc(C(=O)c3ccccc3)c12,53.3% (active)
19,Cc1cc2c(NCc3ccccc3)ncnc2s1,42.6%
20,N=C1SCC(=O)N1c1ncc(Cc2cccc(Cl)c2)s1,101% (active)
21,Cc1nc2c(Br)cc(Br)cc2cc1O,8.1%
22,COc1cc(Br)cc(/C=C/c2ccc3cccc(O)c3n2)c1O,0.4%
23,Cn1nccc1C(=O)NC1CCCc2c1cnn2-c1ccc(F)cc1F (stereo not drawn),39.9%
24,N#Cc1ccc(NC(=O)Nc2ccc(Cl)cc2)cc1,22.5%

row,SMILES,inhibition
1,Cc1c(CCC(=O)O)c(=O)oc2c(C)c3occ(-c4ccc(Cl)cc4)c3cc12,59.5% (active)
2,O=C(Nc1ccc(OC(F)F)cc1)Nc1cccc(C(F)(F)F)c1,14.2%
3,Oc1ccc(Oc2ccc3c(C(F)(F)F)cc(C(F)(F)F)nc3n2)cc1,45.2%
4,CN(C)S(=O)(=O)N1CCC(Oc2cccc(C(=O)NC3CCCCCC3)c2)CC1,54% (active)
5,C/C(=N\Nc1ncnc2sc(C)c(C)c12)c1ccccn1,103% (active)
6,Oc1cc2c(cc1C(c1ccc(Br)cc1)N1CCCC1)OCO2 (stereo not drawn),-3.2%
7,CCOc1ccc(NC(=O)c2ccc(CN3CCc4ccccc4C3)cc2)cc1,3%
8,Cc1cccc(Nc2nc(N)nc(CCl)n2)c1,25.3%
9,Cc1sc2ncnc(N3CCN(S(=O)(=O)c4ccc(F)cc4)CC3)c2c1C,15%
10,Cc1csc2ncnc(N3CCN(C(=S)Nc4ccc(F)cc4F)CC3)c12,66.9% (active)
11,O=C(Nc1nnc(-c2ccc(F)cc2)o1)c1cc(Cl)sc1Cl,96.6% (active)
12,COc1ccccc1/C=C1\S/C(=N/NC(=O)c2cccc(Br)c2)NC1=O,-30.6%
13,CC1CC(C)CN(C(=O)CSc2nc(Cc3cccs3)nc3ccccc23)C1 (stereo not drawn),-34.3%
14,Cc1nc(Sc2nnnn2C)c2c3c(sc2n1)CCC3,25.5%
15,COc1cc(CNc2ccc3[nH]c(=O)[nH]c3c2)ccc1OCc1ccc(F)cc1Cl,28.6%
16,Cn1cnnc1Sc1ccc(/C=C/C(=O)c2ccc(O)cc2)cc1[N+](=O)[O-],6.7%
17,Cc1csc(NC(=S)Nc2cccc(Cl)c2)n1,100% (active)
18,CC(C)(C)c1ccc(-c2noc(CCC(=O)Nc3cccnc3)n2)cc1,71.6% (active)
19,COc1ccc(NC(=O)Nc2nnc(-c3ccncc3)s2)cc1,30%
20,CN(C)S(=O)(=O)c1cccc(NC(=O)CSc2cccc3cccnc23)c1,100% (active)
21,O=[N+]([O-])c1ccc(Oc2ccc(F)cc2)c2ccncc12,61.5% (active)
22,O=c1[nH]c(-c2ccccn2)nc2sc(-c3ccccc3)cc12,97.3% (active)
23,Cc1cc(/C=C2\SC(=S)N(C)C2=O)c(C)n1-c1cccc(O)c1,-111%
24,O=C(N/N=C/c1cccc2cccnc12)c1ccccc1O,53.1% (active)

row,SMILES,inhibition
1,O=C(c1ccccc1)c1ccc2nc(-c3ccc(NC(=O)c4ccccc4Br)cc3)[nH]c2c1,11.7%
2,COc1cc(/C=C/c2ccc3cccc(O)c3n2)cc(Br)c1OC,28.6%
3,COc1ccc(C2(c3ccc(OC)cc3)NC(=O)N(CC(=O)Nc3ccc(C(N)=O)cc3)C2=O)cc1,59.3% (active)
4,Oc1[nH]c2ccccc2c1N=Nc1nc(Nc2ccccc2)nc(N2CCOCC2)n1,12.6%
5,CC(=O)n1cc(N(C(=O)CCl)c2ccc(C)cc2)c2ccccc21,53.1% (active)
6,O=C1CCN(CCc2ccccc2)CCN1CCOc1ccccc1,-6.2%
7,CCOc1ccccc1NC(=O)CSc1nc2nc(-c3cccs3)cc(C(F)(F)F)c2c(=O)[nH]1,74.5% (active)
8,O=C(NC1CCCCC1)C(c1cccnc1)N(C(=O)CCl)c1ccc(F)cc1 (stereo not drawn),69.8% (active)
9,O=C(c1ccc(S(=O)(=O)Cc2ccccc2Cl)c([N+](=O)[O-])c1)N1CCN(c2ccccn2)CC1,58.6% (active)
10,C=CCn1c(O)c(N=NC(=S)Nc2cccc(C)c2)c2ccccc21,8.8%
11,COc1ccc(NS(=O)(=O)c2ccc3c(c2)Cc2ccccc2-3)cn1,25.4%
12,COc1ccccc1-c1cc(C(F)(F)F)nc(S(=O)(=O)CCCC(=O)Nc2cccnc2Cl)n1,37.1%
13,Cn1c2c(c(=O)n(C)c1=O)C(C(F)(F)F)(C(F)(F)F)N=C(c1ccc(Cl)cc1)N2,73.2% (active)
14,O=C(CCl)N1N=C(c2ccco2)CC1c1ccco1 (stereo not drawn),58.9% (active)
15,COc1ccc(CNC(=O)c2cc3c(C)nc4ccccc4c3o2)c(OC)c1,62.8% (active)
16,Clc1cccc(Cl)c1CON/C=N/c1ncnc2sccc12,15.1%
17,Cn1c(SCC(=O)N2CCCc3ccccc32)nc2ccccc2c1=O,43.4%
18,Cc1cccc2cc3c(N)c(C(=O)Nc4ccc(N5CCOCC5)cc4)sc3nc12,36.4%
19,COc1ccc(C(=O)NC(=S)N(C)C2CCCCC2)cc1Br,-14.8%
20,COCCn1c(SCC(=O)N2CCc3ccccc3C2)nc2cc(Cl)ccc2c1=O,13.3%
21,Cc1cccc(-c2nnc(NC(=O)c3ccc(Cl)cc3)o2)c1,102% (active)
22,CCCCCCCCCn1c2c(c(=N)c3c1CCC3)CCCC2,91.2% (active)
23,CC(=O)c1ccc(Nc2nc3ccccc3nc2NS(=O)(=O)c2cccs2)cc1,12.2%
24,Cn1c(=O)c(C#N)c(-c2ccc(F)cc2)c2cc(C(=O)c3cc(Cl)cc(Cl)c3O)cnc21,95.8% (active)

row,SMILES,inhibition
1,Cc1sc2nc(SCc3ccc(C(=O)O)cc3)n(Cc3ccco3)c(=O)c2c1C,74.6% (active)
2,CCS(=O)(=O)c1ccc2oc(SCC(=O)NCc3ccccc3)nc2c1,36.5%
3,COc1ccc2nc(Nc3nc(C)c(C(C)=O)s3)sc2c1,-12.9%
4,CCN(CC)S(=O)(=O)c1cccc(NC(=O)Nc2cccc(C(F)(F)F)c2)c1,69% (active)
5,Cc1nnc(Sc2nc3ccccc3o2)c2ccccc12,45.3%
6,Cc1ccc[n+](CC(=O)Nc2ccc(Cl)c([N+](=O)[O-])c2)c1,-10%
7,CSc1nc2ccc(NS(=O)(=O)c3ccc4c(c3)OCCO4)cc2s1,100% (active)
8,CC(=C/c1ccccc1)/C=N/n1c(-c2ccncc2)n[nH]c1=S,94.4% (active)
9,Cc1ccc(NS(=O)(=O)c2cc([N+](=O)[O-])ccc2NNC(=S)Nc2cc(C)ccc2C)c(C)c1,77.3% (active)
10,O=C(Nc1ccc(F)cc1)c1ccc(CN2CCc3ccccc3C2)cc1,87.4% (active)
11,Cc1cc(C(=O)N/N=C/c2ccc([N+](=O)[O-])s2)c2ccccc2n1,37.2%
12,O=C(Nc1ccc(F)cc1)c1nn(-c2ccccc2)c(=O)cc1Cl,-30.5%
13,CCc1nc(SCC(=O)N2CCN(c3ccccc3)CC2)c2oc3ccccc3c2n1,0.6%
14,CCN(CC)c1ccc(S(=O)(=O)N2CCOCC2)cc1NC(=O)CN1CCc2ccccc2C1,21.6%
15,Cc1ccc(-n2ncc3c2CCCC3NC(=O)c2ocnc2C)cc1C (stereo not drawn),49.3%
16,CC(C)(C)C(=O)/C(=C/c1ccc(Cl)cc1)n1cncn1,73.3% (active)
17,COc1ccc(-n2c(Cc3cccn3C)nnc2SCC(=O)Nc2ccc(F)cc2)cc1,-4%
18,Cc1ccc(/C=C/c2ccc(N(C)C)cc2)[n+](C)c1,28.5%
19,COc1ccc(-n2nnnc2S(=O)(=O)CC(=O)N2CCCCC2)cc1,102% (active)
20,COc1ccc(-c2csc3ncnc(NCCO)c23)cc1,49.8%
21,COC(=O)c1ccc(CSc2nc3ccccc3c(=O)n2Cc2ccco2)o1,6.3%
